# Bioassay records from PubChem BioAssay.
# RmlC RmlD mix – RmlC/RmlD inhibition, mixture screen; inhibition, % at 5.5 µM; RmlC/RmlD coupled enzyme inhibition, 384-well mixture HTS; 110,000 compounds, 0.39% hits; AID 1532; in the data active = inhibition above about 30%, passing the limit was not always enough; inconclusive = no clear call, values can overlap the other calls
# HIV RNase H inh-1 – blocks HIV-1 RNase H cleavage of RNA/DNA duplex | 65,000 compounds, 1.9% hits | inhibition, % at 10 µM | AID 565 | P04585 | RT-RNase H RNA/DNA duplex cleavage, fluorescence; in the data active = inhibition above about 50%
# HIV RNase H inh-2 – confirmation of HIV-1 reverse transcriptase RNase H inhibitors; AID 651; inhibition, % at 10 µM; shares compounds with HIV RNase H inh-1; Recombinant RT RNase H, fluorescent RNA/DNA duplex cleavage; 1,000 compounds, 39% hits; in the data active = inhibition above about 48%; inconclusive = no clear call, values can overlap the other calls
# Starred values were filed as active, the others as inactive; ? = inconclusive; nt = no result given. This excerpt belongs to a sample that is enriched for hits.
SMILES,RmlC RmlD mix,HIV RNase H inh-1,HIV RNase H inh-2
COc1ccccc1NC(=O)C1=C(C)NC(SCC(=O)c2ccc(C)cc2)=C(C#N)C1c1ccco1 (stereo not drawn),nt,59*,39
CC1CCN(S(=O)(=O)c2ccc(NC(=O)Cc3ccccc3)cc2)CC1,-4,nt,nt
O=c1c(Oc2ccccc2)coc2cc(O)cc(O)c12,3,nt,nt
CC(=O)/C(CN1CCCCC1)=N\O,1,-10,nt
COCCNC(=O)c1onc(CSc2ccc(C(C)C)cc2)c1C(=O)O,6,nt,nt
Cc1ccc(C)c(-n2c(N)c(C(N)=O)sc2=S)c1,12,15,nt
O=C1C(Cl)=C(N2CCN(Cc3ccccc3)CC2)C(=O)N1c1ccccc1,-6,85*,-3
CC(C)(C)CN1C(=O)C(=O)NC[C@@H]1CCCCN,-9,nt,nt
CCCC(=O)Nc1cc(OC)c(NC(=O)NC2CCCCC2)cc1OC,-8,53*,8
Cc1ccc(C)c(-n2c(SCC(=O)NCC3CCCO3)nnc2-c2ccoc2C)c1 (stereo not drawn),-2,-3,nt
Cn1c(-c2ccc3c(c2)OCO3)cnc1NCc1ccccc1,2,-5,nt
COc1ccccc1Oc1c(C)oc2c(CN3CCN(CCO)CC3)c(O)ccc2c1=O,nt,-2,nt
Cc1ccc(Cn2c(SCC(C)C)nc3c2c(=O)[nH]c(=O)n3C)cc1,-5,87*,58*
CC1(c2nnc(-c3cccc(Cl)c3)o2)CC(c2ccc(F)cc2)=NO1 (stereo not drawn),-9,nt,nt
CCC(Sc1nc2cc3c(cc2c(=O)n1Cc1ccco1)OCO3)C(=O)Nc1ccccc1OC (stereo not drawn),6,6,nt
O=C(OCC#CCSc1nnc(-c2cccc3ccccc23)o1)c1ccco1,4,nt,nt
Cc1cc2oc(=O)c3c(c2cc1OC(=O)c1ccco1)CCCC3,-48,-9,nt
COC(=O)c1ccc2c(=O)[nH]c(CN3c4ccccc4CC3C)nc2c1 (stereo not drawn),-6,63*,61*
COc1ccc2ccccc2c1C1CC(=O)N2CN(C)CSC2=C1C#N (stereo not drawn),7,68*,11
CN(C(=S)Nc1ccc(F)cc1)C1(c2ccccc2Cl)CCCCC1=O (stereo not drawn),1,nt,nt
CN(C)c1ccc(NC(=O)CN2C(=O)CC(c3ccccc3)=Nc3ccccc32)cc1,-12,89*,41
CC(C)(C)c1csc(NC(=O)Cn2c(=O)oc3ccccc32)n1,10,88*,21
Cc1ccc(Oc2nccc(-c3ccc(Cl)cc3)n2)cc1,0,nt,nt
CCCCC(=O)Nc1cc(OC)c(NC(=O)C2CCCCC2)cc1OC,-11,nt,nt
Cc1ccc(-c2nnn(CC(=O)Nc3cccc4c3CCCC4)n2)o1,-7,71*,7
SMILES,RmlC RmlD mix,HIV RNase H inh-1,HIV RNase H inh-2
COc1ccc(C(=O)c2ccc(OC)c(OC)c2)cc1OC,-12,-37,nt
CCN(CC)CC1CCCCN1CC(=O)N1c2ccccc2C(=O)Nc2cccnc21 (stereo not drawn),-9,nt,nt
CCCCN1C(=O)/C(=C2\SC(N3CCCCC3)=NC2=O)c2ccccc21,-21,86*,25
CCOC(=O)c1c(C)oc2c1c(C(c1ccncc1)N1CCOCC1)c(O)c1ccccc12 (stereo not drawn),9,68*,6
O=C(Cn1c(=O)oc2ccccc21)Nc1nc(-c2ccccc2)cs1,-15,nt,nt
CCC[C@@H]1CCCO[C@@](C(=O)NCc2ccccn2)(C(F)(F)F)C1,-11,nt,nt
S=C(Nc1ccc(Cl)cc1)N1CCOCC1,-13,nt,nt
COC(=O)C(CC(=O)c1ccc(Br)cc1)n1ccnc1 (stereo not drawn),nt,79*,36
COc1ccc(C2=NO[C@@H]3C(=O)N(c4cccc(C)c4C)C(=O)[C@H]23)cc1OC,6,6,nt
O=C1c2cccc3c2[C@H](CCC3)CN1[C@@H]1CN2CCC1CC2,-13,nt,nt
CN1CCN(C2=C(Cl)C(=O)N(c3ccc(Cl)c(Cl)c3)C2=O)CC1,6,96*,74*
NC(=O)NC1NC(=O)NC1=O (stereo not drawn),-11,nt,nt
CO/N=C(\C(=O)N[C@@H]1C(=O)N2C(C(=O)O)=C(COC(N)=O)CS[C@H]12)c1ccco1,4,13,nt
O=C(CSc1nnc(-c2ccc(F)cc2)o1)c1ccc2c(c1)OCCO2,-1,59*,?
COc1ccc(-c2nn3c(C4CCCCC4)nnc3s2)cc1OC,-3,37,nt
Nc1ccc2nc(-c3ccccc3)[nH]c2c1,100,nt,nt
CCC1SC(N)=NC1=O (stereo not drawn),-7,-8,nt
COc1cc(/C=C/c2cc(OC(C)=O)c3ccccc3n2)c(OC(C)=O)c([N+](=O)[O-])c1,10,nt,nt
c1ccc(Cc2nnc3sc(-c4cccnc4)nn23)cc1,-8,3,nt
Fc1cccc(Cl)c1CNCc1ccccc1Cl,-5,nt,nt
